# Source: PubChem BioAssay
# Mcl1 Noxa PPI – Mcl-1/Noxa interaction inhibition | Q07820 | TR-FRET Mcl-1/Noxa peptide binding, 2 h | inhibition, % at 21.7 µM | 220,000 compounds, 1.5% hits;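 active means compounds that cut the protein-peptide binding signal by more than 50% relative to plate controls in a single-dose test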;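 further: His-tagged Mcl-1 with rhodamine Noxa BH3 peptide and terbium anti-His antibody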
# GLD-1 RNA inh – GLD-1-TGE RNA interaction inhibition (C. elegans). Q17339. purified GLD-1 + fluorescein TGE RNA, fluorescence polarization. inhibition, % at 5.96 µM. 320,000 compounds, 0.44% hits. AID 2280;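 active means percent inhibition above a per-plate cutoff, the plate mean of test compounds plus 3 SD, cut at about 30% in these data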
# Target sequence (Q17339 whole entry, looked up): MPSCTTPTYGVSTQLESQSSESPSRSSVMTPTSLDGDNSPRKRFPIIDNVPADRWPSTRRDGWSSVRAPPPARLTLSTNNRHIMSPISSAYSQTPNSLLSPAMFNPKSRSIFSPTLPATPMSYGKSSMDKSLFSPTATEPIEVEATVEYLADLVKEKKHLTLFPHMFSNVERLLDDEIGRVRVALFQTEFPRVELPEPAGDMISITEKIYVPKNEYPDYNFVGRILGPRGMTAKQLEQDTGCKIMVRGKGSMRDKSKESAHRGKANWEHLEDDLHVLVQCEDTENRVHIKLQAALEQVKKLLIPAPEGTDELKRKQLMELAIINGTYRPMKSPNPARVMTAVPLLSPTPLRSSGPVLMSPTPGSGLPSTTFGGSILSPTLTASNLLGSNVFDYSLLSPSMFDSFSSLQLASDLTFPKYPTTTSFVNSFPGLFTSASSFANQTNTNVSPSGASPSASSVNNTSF
# Bcl-xL primary – Bcl-xL (human) inhibition. Q07817. GST-Bcl-xL / FITC-Bim BH3 peptide fluorescence polarization. inhibition, % at 10.9 µM. 320,000 compounds, 0.7% hits;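 active means inhibition above the mean of all tested compounds plus 3 SD, cutoff set per campaign, cut at about 30% in these data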;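 further: inhibitors lower millipolarization by displacing the labeled peptide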
# Mcl-1 Bim block – disrupts Bim peptide binding to human Mcl-1. Q07820. Bead-based flow cytometry, Bim peptide-Mcl-1 binding. inhibition, % at 10 µM. 190,000 compounds, 0.1% hits; in the data active means inhibition above about 40%
# Mcl1 Bid PPI – disrupts binding of human Mcl-1 to Bid peptide; Q07820; inhibition, % at 21.7 µM; TR-FRET Mcl-1/Bid-Dy647 peptide binding, 1536-well; 220,000 compounds, 0.97% hits;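 active means compounds that cut the binding signal by more than half at the single screening dose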;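 further: His-tagged Mcl-1 with europium anti-His antibody binding Bid BH3 peptide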
# MCL1 BIM primary – MCL1-BIM-BH3 interaction inhibition (human); GST-MCL1 / FITC-Bim-BH3 fluorescence polarization; 320,000 compounds, 0.68% hits; Q07820; inhibition, % at 10.9 µM;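 active means inhibition above the mean inhibition of all tested compounds plus 3 SD, set per campaign, cut at about 40% in these data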;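 further: higher means more loss of mP so more displacement of Bim peptide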
# A number is an active result; i = inactive; nt = not tested or not shown. This is a sample that favours compounds with a hit; in the whole collection about 2.3% have one here.
SMILES,Mcl1 Noxa PPI,GLD-1 RNA inh,Bcl-xL primary,Mcl-1 Bim block,Mcl1 Bid PPI,MCL1 BIM primary
CSc1nc(N)c2c3c(sc2n1)COC(C(C)C)C3 (stereo not drawn),i,i,i,i,i,i
CSc1c(CC(=O)Nc2ccccc2Cl)n(Cc2ccccc2)c2ccccc12,nt,i,i,i,i,i
Oc1cccc(Nc2nc(O)c(/C=C3\C=Nc4ccccc43)s2)c1,62,i,i,nt,i,i
O=C(CSc1cn(Cc2cccc(F)c2)c2ccccc12)NCc1ccc(F)cc1,i,i,i,i,62,i
O=C(/C=C/c1ccc(-c2ccccc2[N+](=O)[O-])o1)c1ccco1,66,i,i,i,i,i
CC1(C)Cc2c(c(-c3ccco3)nc3sc4c(NCC5CCCO5)ncnc4c23)CO1 (stereo not drawn),51,i,i,i,i,i
COc1ccc(C(=O)OCC(O)COC(=O)c2ccc(OC)cc2)cc1,nt,i,i,nt,nt,i
O=C(CN(Cc1ccccc1F)S(=O)(=O)c1ccc(Cl)cc1)NCC1CCCO1 (stereo not drawn),nt,i,i,nt,nt,i
CC1CCC(C(C)C)C(OC(=O)CSc2nccc(=O)[nH]2)C1 (stereo not drawn),i,i,i,i,i,i
COc1ccc2nc(C)cc(SCC(=O)Nc3c(C)cc(C)cc3C)c2c1,i,i,i,i,i,i
Cc1ccc(NC(=O)CCC(=O)c2cccs2)cc1,i,i,i,i,i,i
COc1cc(OC)cc(C(=O)N2CC(=O)Nc3ccccc32)c1,nt,i,i,nt,nt,i
CC1(C)CC(=O)C(N=Nc2cc(Cl)c(Cl)c(Cl)c2)=C(O)C1,i,i,i,42,i,i
COCCNC(=O)/C(C#N)=C/c1c(N2CCN(C)CC2)nc2c(C)cccn2c1=O,nt,i,i,nt,nt,i
CC(OC(=O)c1ccc2c(=O)n3c(nc2c1)CCCCC3)C(=O)Nc1ccc(Cl)cn1 (stereo not drawn),i,i,i,i,i,i
COc1ccc(-c2cc(C(F)(F)F)nc(N3CCOCC3)n2)cc1OC,i,i,i,i,91,i
O=C(N/N=C1/C(=O)c2cccc3cccc1c23)c1ccc(Cl)cc1,i,i,57,i,88,46
CCCCn1c(-c2cccnc2)nc2cc3[nH]c(=O)c(C(C)C)nc3cc21,nt,i,31.2,nt,nt,i
Cc1ccn2c(CNCc3cnn(C)c3)c(C(=O)N3CCCCCC3)nc2c1,nt,i,67.0,nt,nt,i
O=C(CSCc1ccccc1)Nc1cccc(C(=O)Nc2ccccc2C(=O)O)c1,i,i,i,i,i,i
COc1cccc(-c2cc(C(F)(F)F)nc(N3CCOCC3)n2)c1,i,i,i,i,i,i
Cc1ccc(N2C(=O)c3cccc4c([N+](=O)[O-])ccc(c34)C2=O)c2cccnc12,i,i,i,nt,i,i
Cn1c2ccccc2c(=O)c2c(=O)n(Cc3ccco3)c(-c3ccc(C(C)(C)C)cc3)nc21,i,i,i,nt,52,i
O=S(=O)(c1cccc(-n2cnnn2)c1)N1CCOCC1,i,i,i,i,i,i
C[C@H](CO)N1C[C@H](C)[C@@H](CN(C)S(=O)(=O)c2ccc(F)cc2)Oc2ccc(NS(=O)(=O)c3ccccc3)cc2C1=O,nt,i,nt,nt,nt,nt
SMILES,Mcl1 Noxa PPI,GLD-1 RNA inh,Bcl-xL primary,Mcl-1 Bim block,Mcl1 Bid PPI,MCL1 BIM primary
CC1CCc2c(sc(Nc3nc4c(F)cccc4s3)c2C(N)=O)C1 (stereo not drawn),101,i,i,i,i,i
Cc1cc(=O)oc2cc(OCc3ccc(C(=O)OCC(=O)Nc4ccc(N(C)C)cc4)cc3)ccc12,95.6,nt,nt,i,91.9,nt
Cc1cc(-c2n[nH]c(=S)n2/N=C/c2cc([N+](=O)[O-])ccc2Cl)n[nH]1,57,nt,nt,i,i,nt
COc1ccc(Cl)cc1-n1c(C)cc(C=O)c1C,i,i,i,44.0,i,i
O=C(Cc1ccccc1)Nc1scc(-c2ccccc2)c1C(=O)N1CCOCC1,i,i,i,i,86.1,i
CC(=O)c1sc2nc(CSc3nnnn3-c3ccccc3)[nH]c(=O)c2c1C,96,i,i,i,i,i
CNc1sc(C(=O)c2cccs2)c(N)c1-c1nc2ccccc2s1,55.9,i,i,i,i,i
Cc1ccc(S(=O)(=O)NCC(=O)OCC(=O)NCc2cccs2)cc1,nt,i,i,nt,nt,i
